The results in this text go back to PubChem BioAssay AID1851 (National Center for Advancing Translational Sciences (NCATS), 2009).

The term AC50 denotes the concentration giving half of the maximal activity seen.

Screen size: about 16,000 compounds; about 4,000 (25%) were called active. Not shown: some 26% with an inconclusive outcome. Only a sample is shown. Values without a mark were called inactive. The call rests on the fitted dose curve; in most records, active means well fitted curve in the direction sought with a large enough effect; inconclusive means small, poorly fitted or top-dose-only effect, or effect the other way; inactive means no such curve, though single readings can be large or run the other way.
On the % scale 0 is the no-effect control and ±100 the full control effect.

Chain of Cytochrome P450 2C9 (Homo sapiens) (P11712 whole entry, looked up): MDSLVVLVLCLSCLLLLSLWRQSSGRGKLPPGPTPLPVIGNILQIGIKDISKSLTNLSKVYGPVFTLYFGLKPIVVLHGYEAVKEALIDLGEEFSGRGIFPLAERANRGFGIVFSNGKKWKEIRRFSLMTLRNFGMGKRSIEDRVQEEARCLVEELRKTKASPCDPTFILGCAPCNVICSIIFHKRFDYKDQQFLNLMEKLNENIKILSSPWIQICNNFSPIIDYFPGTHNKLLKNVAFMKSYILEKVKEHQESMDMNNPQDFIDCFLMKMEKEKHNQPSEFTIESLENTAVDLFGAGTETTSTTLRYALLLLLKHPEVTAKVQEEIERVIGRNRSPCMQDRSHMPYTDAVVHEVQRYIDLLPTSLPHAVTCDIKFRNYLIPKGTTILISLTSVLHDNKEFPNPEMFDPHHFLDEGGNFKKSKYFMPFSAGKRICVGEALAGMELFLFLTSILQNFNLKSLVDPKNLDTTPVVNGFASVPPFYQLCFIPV

This test addresses Cytochrome P450 2C9 (Homo sapiens) (UniProt P11712). Put plainly: Cytochrome panel assay with activity outcomes. To be noted: recombinant CYP, pro-luciferin dealkylation, luminescence, p450-cyp2c9; series mostly up to 57.1 µM.
Consider `COc1ccc2nc3cc(Cl)ccc3c(Nc3ccc(O)c(CN4CCN(C)CC4)c3)c2c1`, for which the activity, negative = inhibition is -28.4% [at 11.4 µM]. On the same count and under the same terms, next, `Cn1c([N+](=O)[O-])cnc1COC(N)=O`: 29.3% [at 25.6 µM]; `CNC[C@H](O)[C@H](O)[C@H](O)[C@H](O)CO`: -13.8% [at 25.6 µM]. In the case of `Cc1cnc(CNc2ccnc(-c3ccc(N(C)C)cc3)n2)cn1`, the activity, negative = inhibition was 1.73% [at 2.29 µM]. As for `O=S1(=O)C=C(SCc2cccc(Cl)c2)Nc2ccccc21`, the AC50 was 1.58 µM (active).

Consider `Brc1ccc2ncnc(Nc3cccc4ccccc34)c2c1`, for which the half-maximal activity concentration (AC50) was 2.51 µM (active).

With `Cc1cc2cc3c(C)cc(=O)oc3c(C)c2o1`, the AC50 entry is “inactive”. For `Cc1nn(Cc2c(Cl)cccc2Cl)c(C)c1NC(=O)c1cnn2c(C(F)F)cc(-c3ccccc3)nc12`, the AC50 was 1.26 µM (active). As to `N[C@@H](Cc1ccc(O)c(O)c1)C(=O)O`, the AC50 result was “inactive”.

As for `O=C(O)CN(CCN(CC(=O)O)CC(=O)O)CC(=O)O.[Mn]`, the activity, negative = inhibition is -0.525% [at 11.4 µM]. Regarding `CON(C)C(=O)c1nnc2c(n1)[nH]c1ccccc12`, the activity, negative = inhibition is -19% [at 11.4 µM]. Turning to `Nc1n[nH]c2ccccc12`, the activity, negative = inhibition is -15.6% [at 11.4 µM].

Regarding `COC(=O)c1sc2ncccc2c1OCc1c(Cl)cccc1Cl`, the AC50 is 1.78 µM (active).

On to `CCC/C=C(\CCC)C(NS(=O)(=O)c1cccc2cccnc12)c1ccc(-c2ccccc2)cc1` (stereo unspecified), for which the AC50 was 2 µM (active). The same measure, in the same setting: next, `CCN1CCN(C(=O)C2c3cc(OC)c(OC)cc3C(=O)N3CCc4ccccc4C23)CC1` (stereo unspecified): “inactive”. Take `COc1ccc(S(=O)(=O)NCc2ccc(C(=O)N3CCN(c4ccccn4)CC3)cc2)cc1`: the half-maximal activity concentration (AC50) was 3.98 µM (active). On to `COc1cc(C(=O)N2CCC(NC(=O)C(Cc3ccc(C(C)C)cc3)NC(C)=O)CC2)cc(OC)c1OC` (stereo unspecified), for which the AC50 result was “inactive”.

Take `N#C/C(=C\c1ccc(O)c(O)c1)C(=O)NCCc1ccccc1`: the AC50 entry is “inactive”.

Consider `C[N+](C)(N)Cc1csc(-c2ccc(Cl)cc2)n1`, for which the activity, negative = inhibition is 2.29% [at 11.4 µM].

In the case of `CCCCn1cnc2c(c(CC#N)nn2-c2ccccc2)c1=N`, the activity, negative = inhibition was -11.5% [at 11.4 µM].

For the molecule `Cn1c(SCc2nc3ccccc3n2CCO)nc2ccccc21`, the AC50 result is “inactive”. The same measure, in the same setting: next, `CC(C)Cc1nnc(NC(=O)c2ccc([N+](=O)[O-])cc2)s1`: “inactive”. Turning to `COc1ccc(Oc2ncc3nc(C)c(=O)n(C)c3n2)cc1`, the AC50 result was “inactive”. Same read-out and setting: next, `Cc1cccc(N2CCN(CC(=O)Nc3ccc(-n4cnnn4)cc3)CC2)c1C`: “inactive”. In the case of `Cn1c2c(c(=O)n(C)c1=O)C1(C(=O)Nc3ccccc31)C(C#N)=C(N)O2` (stereo unspecified), the AC50 entry was “inactive”. Consider `c1ccc(CNc2nc(-c3ccc4c(c3)OCO4)nc3ccccc23)cc1`, for which the activity, negative = inhibition was -26.1% [at 2.29 µM]. As for `COC(=O)Nc1nc2ccc(SC(C)C)cc2[nH]1`, the AC50 result is “inactive”.

With `CC1(C)O[C@H]2[C@@H](O1)[C@@H](On1nnc3ccc(Cl)cc31)O[C@@H]2[C@@H]1COC(C)(C)O1`, the activity, negative = inhibition is -3.36% [at 11.4 µM].

With `Cc1cn([C@H]2C[C@H](O)[C@@H](COC(N)=O)O2)c(=O)[nH]c1=O`, the activity, negative = inhibition was 18.3% [at 11.4 µM]. Turning to `Cc1ccc(Oc2ccccc2/C=C2\SC(=O)N(C)C2=O)cc1`, the AC50 is 10 µM (active).

Turning to `CO[C@@H]1COC(=O)[C@H]2CCCN2C(=O)[C@@H](C)COC(=O)[C@H](COCc2ccccc2)NC(=O)C/C=C\[C@H]1C`, the activity, negative = inhibition is 10.5% [at 11.4 µM].

For `Cc1cccc(CNc2ccnc(-c3ccoc3)n2)c1`, the activity, negative = inhibition was -14.6% [at 2.29 µM]. Regarding `O=C(O)c1ccc(OCc2ccccc2)c(Cl)c1`, the activity, negative = inhibition is -17.5% [at 11.4 µM]. With `O=[N+]([O-])c1cccc(/C=N/Nc2cc(Cl)nc(-c3ccccc3)n2)c1`, the AC50 entry is “inactive”.

`Cc1ccc(OCC(=O)NNC(=O)c2cc3ccccc3o2)cc1`: the AC50 entry was “inactive”. For the molecule `CC(O)(P(=O)(O)O)P(=O)(O)O`, the AC50 result is “inactive”. Turning to `Cc1noc(NS(=O)(=O)c2ccc(N)cc2)c1C`, the AC50 result was “inactive”.

On to `CC(C)NC(=O)N1CCC2(CC1)CCN(S(C)(=O)=O)CC2`, for which the AC50 result is “inactive”. Consider `Cc1cnc(CNc2ncnc3ccc(-c4ccc5c(c4)OCO5)cc23)cn1`, for which the activity, negative = inhibition was -11.4% [at 2.29 µM]. Consider `Cc1ccc(OCC(=O)NNC(=O)CCC(=O)Nc2ccc(C)cc2C)cc1`, for which the AC50 entry was “inactive”. On the same count and under the same terms, the value for `O=c1c(-c2cccc(Cl)c2)nc2cncnc2n1Cc1ccccc1Cl` was 3.98 µM (active); that for `CCCCN(C)S(=O)(=O)c1ccc(C(=O)Nc2nnc(CSC)o2)cc1` was 0.794 µM (active); that for `Cn1c(CN2CCCCC2)nc2cc(NC(=O)c3ccc(Cl)cc3)ccc21` was “inactive”. As for `CC(C)N(Cc1ccccc1)S(=O)(=O)c1n[nH]c(C(C)(C)C)n1`, the AC50 was 3.98 µM (active). The same measure, in the same setting: the value for `O=c1nc(-c2ccccc2)cn[nH]1` was “inactive”; that for `O=C(NC1CCCCC1)C1CC=CCC1C(=O)OCC(Cl)=C(Cl)Cl` (stereo unspecified) was 1.41 µM (active); that for `N#Cc1ccc(-c2ccccc2)nc1SCC(=O)c1cccc(Cl)c1` was 2 µM (active). Same read-out and setting: next, `O=C1c2ccccc2C(=O)N1CCSC(=S)N1CCOCC1`: “inactive”.

As to `CCc1cccc2c3c([nH]c12)[C@@](CC)(CC(=O)O)OCC3`, the activity, negative = inhibition was -43.4% [at 25.6 µM].

Consider `Cc1ccc2nc(NC(=O)CSc3nc4c(c(=O)n3C)SC(C)C4)sc2c1` (stereo unspecified), for which the AC50 is 1.78 µM (active). Still for that read-out and setting: next, `Cc1ccc(NCCC(=O)c2ccc(Cl)c(Cl)c2)cc1`: “inactive”. `CCn1c(=O)[nH]c2ccccc21`: the AC50 result is “inactive”. The same measure, in the same setting: the value for `O=C1CCCC2=C1C(c1ccc(OS(=O)(=O)c3ccc(Cl)cc3)cc1)C1=C(CCCC1=O)O2` was 7.08 µM (active); that for `COc1ccc(N(C)S(=O)(=O)c2ccc3c(c2)CCC(=O)N3)cc1` was “inactive”. Still for that read-out and setting: next, `COc1ccc(-n2c(=O)c(CCc3ccccc3)nc3cnc(N(C)C)nc32)cc1`: “inactive”.

On to `Cc1ccc(OCCCC(=O)Nc2ccccc2C(F)(F)F)cc1`, for which the AC50 was 7.94 µM (active). Still for that read-out and setting: the value for `CCc1ccc(C(C(=O)NCc2ccc(OC)cc2)N(CCOC)C(=O)Cc2cccs2)cc1` (stereo unspecified) was 10 µM (active); that for `O=C(O)CC[C@@H](NC(=O)c1ccccc1C(=O)O)C(=O)O` was “inactive”.

With `O=C(O)c1cc(=O)c2c(OCC(O)COc3cccc4oc(C(=O)O)cc(=O)c34)cccc2o1`, the AC50 entry is “inactive”. Same read-out and setting: the value for `N#Cc1c(SCC(N)=O)nsc1SCc1ccccc1Cl` was 11.2 µM (active). `c1ccc2c(c1)C(=Nc1ccc(N=C3c4ccccc4-c4ccccc43)cc1)c1ccccc1-2`: the activity, negative = inhibition was -2.68% [at 11.4 µM].

For `CCOc1ccc(C(F)(F)F)cc1NC(=O)c1ccc(OC)c([N+](=O)[O-])c1`, the AC50 result was “inactive”. Same read-out and setting: next, `COc1cccc(NC(=S)NNC(=O)C(C)n2nc(C)c([N+](=O)[O-])c2C)c1` (stereo unspecified): 5.01 µM (active); `Cc1ccc(-n2nnnc2C(=Cc2ccc(N(C)C)cc2)c2nnnn2-c2ccc(C)cc2)cc1`: 3.55 µM (active). The same measure, in the same setting: next, `CCCCn1c(SCC(=O)N2CCCC2)nc2c1c(=O)n(C)c(=O)n2C`: “inactive”; `CNCCC=C1c2ccccc2CCc2ccccc21`: “inactive”.
